SKKanGAS inh = SKKanGAS growth inhibition; AID 1662; 300,000 tested, 1.3% active; inhibition, % at 7.5 µM; S. pyogenes SKKanGAS, kanamycin growth, BacTiter-Glo, 6 h;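 active = mean replicate score, as percent of positive control median, at least 50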;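 note: strain carries kanamycin resistance gene driven by streptokinase promoter and grows in 40 µg/ml kanamycin; loss of luminescence reflects streptokinase promoter inhibition or plain growth inhibition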
TIM10 inh = TIM10 yeast growth inhibition; S. cerevisiae TIM10 strain growth, BacTiter-Glo luminescence, 24 h; inhibition, % at 10 µM; 330,000 tested, 1.4% active; AID 463195;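 active = inhibition of 40% or more at the single tested concentration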;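 note: wild-type TIM10 isogenic control strain grown at permissive 25 °C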
tim23-1 inh = inhibits growth of tim23-1 mutant yeast; inhibition, % at 20 µM; 330,000 tested, 1.3% active; S. cerevisiae tim23-1 growth, BacTiter-Glo luminescence, 24 h;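 active = growth inhibition of the mutant yeast at or above 50%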;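 note: temperature-sensitive mutant grown at 25 °C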
tim10-1 inh = tim10-1 yeast growth inhibition; inhibition, % at 20 µM; 330,000 tested, 2.2% active; S. cerevisiae tim10-1 ts strain growth, BacTiter-Glo, 24 h;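 active = inhibition of at least 40%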;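 note: mutant grown at 25 °C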
ATG4B inh = blocks human ATG4B protease cleavage of LC3 substrate; 340,000 tested, 0.51% active; inhibition, % at 8.33 µM; AID 504462; Q9Y4P1; ATG4B cleavage of LC3-PLA2, NBD-HPC fluorescence, 1 h; in the data active = inhibition above about 40%
Target sequence (Q9Y4P1 whole entry, looked up): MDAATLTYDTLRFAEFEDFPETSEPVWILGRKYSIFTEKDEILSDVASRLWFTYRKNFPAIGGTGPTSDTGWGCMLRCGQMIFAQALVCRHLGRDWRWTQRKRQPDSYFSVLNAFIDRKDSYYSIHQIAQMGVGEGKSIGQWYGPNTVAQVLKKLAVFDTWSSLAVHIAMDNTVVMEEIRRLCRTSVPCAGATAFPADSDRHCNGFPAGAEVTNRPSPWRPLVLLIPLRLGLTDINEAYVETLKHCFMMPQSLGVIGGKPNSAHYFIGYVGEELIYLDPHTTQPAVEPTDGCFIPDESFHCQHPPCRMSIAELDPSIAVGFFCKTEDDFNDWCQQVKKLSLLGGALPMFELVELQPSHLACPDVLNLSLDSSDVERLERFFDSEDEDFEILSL
PfHsp90 yeast 2 = inhibits growth of yeast expressing Plasmodium falciparum Hsp90; S. cerevisiae expressing PfHsp90, BacTiter-Glo ATP, 48 h; yeast lacking PDR1 and PDR3 efflux regulators; inhibition, % at 9.4 µM; 310,000 tested, 0.32% active; AID 504621;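 active = every replicate shows inhibition above about 80%, whatever the replicate mean, limit read from the data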
Of the large screens only hits and unclear results are named; the others gave an inactive call. Most compounds without a hit are left out; they make up all but 4.7% or so of the library.

Cc1ccc(-c2c(C#N)c(N)n3c(nc4ccccc43)c2C#N)cc1	SKKanGAS inh 52 (no result: PfHsp90 yeast 2)
COc1ccccc1NC(=O)c1ccc(NC(=O)c2cc3c(s2)CCC3)cc1	SKKanGAS inh 73.1
CCOC(=O)c1cc([N+](=O)[O-])c([N+](=O)[O-])cc1NC(C)=O	PfHsp90 yeast 2 100 (no result: TIM10 inh, tim23-1 inh, tim10-1 inh)
CCn1c(SCc2ccc(OC)c(F)c2)nc2ccccc2c1=O	none
Cc1ccc(S(=O)(=O)NCc2ccccn2)c(C)c1C	none
Cc1ccccc1OCCNCC(C)O (stereo not given)	none (no result: PfHsp90 yeast 2)
O=C(NC(NC(=S)Nc1ccccc1Cl)C(Cl)(Cl)Cl)c1cccc(Cl)c1 (stereo not given)	SKKanGAS inh 97 (no result: PfHsp90 yeast 2)
Cc1cc(NCc2ccccn2)n2ncc(-c3ccccc3)c2n1	SKKanGAS inh 66
Cc1ccc(NC(=O)c2cc(N3C(=O)C=CC3=O)ccc2N2CCOCC2)cc1	PfHsp90 yeast 2 106 (no result: TIM10 inh, tim23-1 inh, tim10-1 inh)
COc1ccccc1NS(=O)(=O)c1cccc(NC(=O)Nc2ccc(Cl)cc2)c1	SKKanGAS inh 54.6
CCCCNc1c2c3c(cccc3n(C)c1=O)C(=O)c1ccccc1-2	SKKanGAS inh 53.6
COc1ccc(CNC(=O)C2CCCN2S(=O)(=O)c2ccccc2)cc1 (stereo not given)	none
COc1ccc(NC(=O)C2CCCN2S(=O)(=O)c2cccc3cccnc23)c(OC)c1 (stereo not given)	PfHsp90 yeast 2 101.8
CCN(C(=O)COC(=O)c1cc(-c2ccccc2)nc2c1c(C)nn2-c1ccc(C)cc1)C1CCS(=O)(=O)C1 (stereo not given)	none
COC(=O)c1cccc(NC(=O)Cn2cnc3ccccc3c2=O)c1	none
O=C(O)CN1C(=O)/C(=C\c2ccccc2OCc2ccc(Cl)cc2Cl)SC1=S	SKKanGAS inh 71
Cc1cccc(OCc2n[nH]c(=S)n2C2CCCCC2)c1	none
COc1ccc(CNC(=O)Nc2ccc(C)cc2C)cc1	none
O=C(CSc1nc(-c2ccco2)cc(C(F)(F)F)n1)Nc1ccc2c(c1)CCC2	none
O=C(CN1CCC(NC(=O)Nc2ccc(F)cc2)CC1)Nc1ccccc1[N+](=O)[O-]	none
CCc1cc(-c2nc(N)ncc2-c2ccc(Br)cc2)c(O)cc1OC	SKKanGAS inh 64
O=C1c2ccccc2C(=O)c2[nH]c(=O)[nH]c21	SKKanGAS inh 62.3
O=C(Nc1nc(-c2ccccn2)cs1)C1COc2ccccc2O1 (stereo not given)	PfHsp90 yeast 2 103.0 (no result: SKKanGAS inh)
Cc1cc(C)cc(NC(=S)Nc2cccc3ccccc23)c1	none
O=C(Nc1ccc(F)cc1)c1nc2c(nnn2Cc2cccc3ccccc23)c(=O)[nH]1	SKKanGAS inh 62
Cc1ccc(S(=O)(=O)NCc2ccccc2C)cc1	none
Cc1nnc(SC/C=C/c2ccccc2)n(N)c1=O	none (no result: SKKanGAS inh)
CCCCCCCN1N=C(C)C(C(=O)c2ccccc2)C1=O (stereo not given)	SKKanGAS inh inconclusive
CC1CCC(C(=O)c2c(O)c3ccccc3oc2=O)CC1 (stereo not given)	SKKanGAS inh 53
O=c1c(Br)ccc(Br)cc1Br	PfHsp90 yeast 2 120 (no result: SKKanGAS inh, TIM10 inh, tim23-1 inh, tim10-1 inh)
CC(OC(=O)c1ccc(NC(=O)CC#N)cc1)C(=O)NC(=O)NC1CCCCC1 (stereo not given)	SKKanGAS inh 59
O=C(Nc1ccc(Cl)cc1)Nc1nc(-c2sccc2Br)cs1	none
COc1cc(NC(=O)COC(=O)CSc2ccccc2F)c(C)cc1[N+](=O)[O-]	none
Cc1ccccc1C(=O)NC(=S)NC1CCSC1=O (stereo not given)	none
Oc1ccc(Cl)cc1CNCc1ccc(F)cc1	none (no result: SKKanGAS inh)
COc1ccccc1C(=O)Nc1nnc(S(=O)(=O)N2CCN(c3ccc(F)cc3)CC2)s1	SKKanGAS inh 54
C=CCc1c(C)nc(SC)nc1Nc1ccc(C(=O)O)cc1	none
CC(=O)Nc1ccc2c(c1)C(=O)c1ccccc1C2=O	none (no result: PfHsp90 yeast 2)
CCOC(=O)C1CCCN(S(=O)(=O)c2ccc3c(c2)CC(C)N3C(=O)C2CC2)C1 (stereo not given)	none
O=C(/C=C/c1cccs1)NC(=S)Nc1ccc(S(=O)(=O)Nc2ccccc2C(F)(F)F)cc1	SKKanGAS inh 59
CCCC(Oc1ccc(Br)cc1)c1nc2c3cc(OC)c(OC)cc3nc(=S)n2[nH]1 (stereo not given)	SKKanGAS inh 100
CCn1c(SCC(=O)Nc2nc3ccccc3s2)nc2c(c1=O)SC(C)C2 (stereo not given)	none (no result: PfHsp90 yeast 2)
COc1ccc(OC)c(-c2cc(C3CCN(c4ncccc4[N+](=O)[O-])CC3)[nH]n2)c1	SKKanGAS inh 57
COc1ccc(CN2CCNC(=O)C2CC(=O)NC2CC(C)(C)CC(C)(C)C2)cc1OC (stereo not given)	none
O=C(O)c1ccc2nc(-c3ccco3)c(-c3ccco3)nc2c1	none (no result: SKKanGAS inh)
CC(C)n1nnnc1SCC(=O)N1CCN(C(=O)c2ccco2)CC1	none
COc1ccccc1/C=C/C(=O)c1ccc(Cl)cc1	none
CCOC(=O)c1sc(NC(=O)CNCc2ccccn2)c(C(=O)OCC)c1C	SKKanGAS inh 87.5
Cc1cc(NC(=O)CSc2nnc(NC(=O)C3CC(=O)N(c4ccccc4C)C3)s2)no1 (stereo not given)	none
COc1ccc(NC(=O)CN(C)C(=O)/C=C/c2cn(-c3ccccc3)nc2-c2ccc(F)cc2)cc1	SKKanGAS inh 63
CC(=O)COc1ccc2c3c(c(=O)oc2c1)CCCC3	none
COc1ccc(C(=O)NNC(=S)NC(=O)c2ccco2)cc1	SKKanGAS inh 81 (no result: PfHsp90 yeast 2)
Cc1ccc(C(=O)N/N=C/c2c(O)ccc3ccccc23)cn1	SKKanGAS inh 60
CN(C)c1ccc(N=Cc2nc(-c3ccccc3)oc2OC(=O)c2cccc(Br)c2)cc1	none
Cc1nnc(SCC2=C(C(=O)O)N3C(=O)C(NC(=O)Cn4ncc(Cl)c4C)C3SC2)s1 (stereo not given)	SKKanGAS inh 105.6
CC1CCN(c2nc3ccccc3nc2C(C#N)C(=O)NC2CCCCC2)CC1 (stereo not given)	SKKanGAS inh 67.6 (no result: ATG4B inh, PfHsp90 yeast 2)
Cc1ccc(N2CC(C(=O)OCc3ccccc3F)CC2=O)cc1 (stereo not given)	none
Cc1ccc(-n2nnnc2C(Cl)c2nnnn2-c2ccc(C)cc2)cc1	PfHsp90 yeast 2 109.7 (no result: TIM10 inh, tim23-1 inh, tim10-1 inh)
COc1cc(F)ccc1CN1CCC(n2nccc2NC(=O)C2CCOC2)CC1 (stereo not given)	SKKanGAS inh 52
Cc1ccc(-c2cc3c(nn2)-c2ccccc2C3=O)cc1	none
O=C(N/N=C\c1c(O)ccc2ccccc12)c1cncc(Br)c1	SKKanGAS inh 106, PfHsp90 yeast 2 107
COCCN1Cc2cccc(C(=O)NCc3ccc4c(c3)OCO4)c2C1=O	none
Cc1ccc(CSc2nc3ccsc3c(=O)n2Cc2ccccn2)cc1	PfHsp90 yeast 2 77.8
COc1ccccc1C(=O)NC(=S)Nc1ccc(N2CCN(C(=O)c3ccco3)CC2)cc1	SKKanGAS inh 88
O=S(=O)(NC1CC2CCC1C2)c1ccc(Br)cc1 (stereo not given)	PfHsp90 yeast 2 108
Cc1ccc(OC(=O)c2sc3ncn(C)c(=O)c3c2C)cc1	SKKanGAS inh 77.9
Cc1cc2nc(C3CCN(C(=S)NCC(C)C)CC3)[nH]c2cc1C	none
CCCCCCCCCCCCN1[C@@H](CC(=O)OC)c2cc(C(F)(F)F)ccc2S1(=O)=O	none (no result: PfHsp90 yeast 2)
O=C(COc1ccc(Cl)cc1)NC1=NN(c2ccccc2)C(=O)C1	SKKanGAS inh 62, PfHsp90 yeast 2 125

Screens (PubChem BioAssay)
